Assay results from PubChem BioAssay (NCATS).
Records with an inconclusive call do not appear. Active and inactive are the calls of the source. Calls come from the whole dose curve; as a rule, active = well fitted inhibition curve with a large enough effect; inconclusive = small, poorly fitted or top-dose-only effect; inactive = flat fitted curve, though single readings scatter.

These molecules were tested on HACAT (assay: qHTS assay to identify novel small-molecules to repurpose for Merkel cell carcinoma treatment (AID 1296009; note: nearly all actives have a fitted effect of over 60% in size)). Conditions: MCC and control cell lines, CellTiter-Glo viability, 72 h; at 44.8 µM (top of the series) unless noted.
Text: MCC is a rare and aggressive neuroendocrine skin cancer with limited treatment options. Approximately 80% of MCCs have the Merkel cell polyomavirus (MCPyV) DNA integrated into the host genome (virus-positive: VP-MCC) and viral oncogenes drive oncogenesis. The remaining MCCs are virus-negative (VN-MCC) and are caused by UV mutagenesis. To identify novel treatments for VP-MCC and/or VN-MCC we screened three VP-MCC cell lines (WAGA, MKL-1, MKL-2), three VN-MCC cell lines (MCC-13, MCC-26, UISO), and four immortalized, non-transformed control cell lines (HaCaT, HEK293T, CRL7250, NIH-3T3) against ~2,400 compounds in the NCGC Pharmaceutical Collection (NPC) and ~1,900 compounds in the Mechanism Interrogation PlatE (MiPE). Using cell viability as a readout (CellTiter-Glo assay) we found both overlapping and distinct drugs that can be repurposed for the treatment of VP-MCC and VN-MCC.
A high-throughput screen was conducted in 1536-well white flat bottom plates (Corning) on a Kalypsys robotic system. Cell lines WAGA, MKL-1, MKL-2, MCC-13, MCC-26, UISO, HaCaT, HEK293T, CRL7250, and NIH-3T3 were screened against 2 small molecule annotated drug libraries NPC and MIPE in dose response (8 and 11 pt. respectively) measuring cell viability after 72 hours of incubation. […] A 1,536 pintool (Kalypsys) was used to transfer 23 nL of compound in DMSO to the 1,536-well assay plates. After 72 hr incubation at 37 degree celsius, 2.5 uL of CellTiter-Glo (Promega) was dispensed into each well using a BiorapTR. Plates were incubated at room temperature for 10 min, transferred to a ViewLux (PerkinElmer) and the luminescence was recorded using an exposure time of 2 seconds. Relative luminescence units (RLUs) were normalized to in-plate controls (no cells as a positive (cytotoxicity) control, DMSO as negative control) and the normalized data was processed using NCATS in-house software.

| SMILES | outcome |
| --- | --- |
| CC(C)[C@@H](C)/C=C/[C@@H](C)[C@H]1CC[C@H]2C3=CC=C4C[C@@H](O)CC[C@]4(C)C3=CC[C@]12C | inactive |
| COc1ccc2c(c1)C[C@H](C(=O)Nc1ccc(-c3cn[nH]c3)cc1OCCN(C)C)CO2 | inactive |
| C[C@@H](c1nc(-c2ccc(C#N)cc2)cs1)[C@](O)(Cn1cncn1)c1cc(F)ccc1F | inactive |
| CNC(=O)c1cccc2cc(Oc3ccnc4cc(OCC5(N)CC5)c(OC)cc34)ccc12 | inactive |
| C=C(C)C(=O)OC1[C@@H]2C(=C)C(=O)O[C@@H]2C[C@@H](C)[C@@H]2C=CC(=O)[C@@]12C (some centres not stated) | inactive |
| C=C1/C(=C/C=C2\CCC[C@]3(C)[C@@H]([C@H](C)/C=C/C(=O)C4CC4)CC[C@@H]23)C[C@@H](O)C[C@@H]1O | inactive |
| Cc1ccc(C2(COC(=O)C(C)C)CO2)c(OC(=O)C(C)C)c1 (configuration not stated) | inactive |
| COc1cc(-c2cc(-c3ccc(N4CCNCC4)cc3)cnc2C)cc(OC)c1OC | inactive |
| COc1cc(O)ccc1OCCNCC(O)COc1cccc2[nH]c3ccccc3c12 (configuration not stated) | inactive |
| CC1CCC2C(C)(C)C(O)CCC2(C)C12Cc1c(O)cc3c(c1O2)CN(C(CCCN=C(N)N)C(=O)O)C3=O (configuration not stated) | inactive [at 17.4 µM] |
| CC1CCC2C(=CCC(O)C2(C)C)C1(C)Cc1c(O)cc(CO)c(C=O)c1O (configuration not stated) | inactive |
| CCC[C@@H](NC(=O)N1C(=O)C(CC)(CC)[C@@H]1Oc1ccc(C(=O)N2CCN(C)CC2)cc1)c1ccc2c(c1)OCO2 | inactive |
| CCC(C)n1cc(C)c2c(C(=O)NCc3c(C)cc(C)[nH]c3=O)cc(-c3ccc(N4CCNCC4)nc3)cc21 (configuration not stated) | inactive |
| O=C(NCc1ccc(Oc2ccccc2)cc1)c1nc(-c2cc(Br)c(O)c(Br)c2)no1 | inactive |
| COc1cc(O)c(C(=O)CCc2ccc(O)cc2)c(O[C@@H]2O[C@H](CO)[C@@H](O)[C@H](O)[C@H]2O)c1 | inactive [at 17.4 µM] |
| CC(=O)c1c(OCCN2CCCCC2)c(OCCC(C)c2ccc(F)cc2)c2oc(C)nc2c1C (configuration not stated) | inactive |
| C/C=C(/COC(=O)/C(C)=C/C)C(=O)OC/C=C/c1ccc(OC)cc1 | inactive |
| N#CCC(C1CCCC1)n1cc(-c2ncnc3[nH]ccc23)cn1 (configuration not stated) | inactive |
| CCCCn1ccc(N2CCC(c3ccccc3)CC2)c(Cl)c1=O | inactive |
| O=C1c2c(O[C@@H]3O[C@H](CO)[C@@H](O)[C@H](O)[C@H]3O)cc(O)cc2OC1(O)Cc1ccc(O)cc1 (some centres not stated) | inactive [at 17.4 µM] |
| C=C1CC[C@@H]2[C@](C)(CO)[C@H](O)CC[C@@]2(C)[C@@H]1C/C=C1/C(=O)OC[C@@H]1O | inactive |
| CC/C(=C(\c1ccc(O)cc1)c1ccc(OCCNC)cc1)c1ccccc1 | inactive |
